# This is a sample that favours compounds with a hit; in the whole collection about 18% have one here.
# IL1B secr inh – inflammasome signaling inhibition, IL-1 beta readout; THP-1 LPS/ATP IL-1B secretion, AlphaLISA, 16 h; stronger effect = lower value; activity change, % at 57.5 µM; 4.7% of 360,000 active; AID 743279; in the data active = activity change below about -50%; inconclusive = mostly about -30% to -49%
#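 THP-1 cells pretreated 1 hr with compounds (up to 57.5 uM final), then stimulated with LPS (250 ng/mL final) plus ATP (1.25 mM final); secreted IL-1B measured by AlphaLISA after 16 hr, decreased signal indicating inhibition.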
# LDHA inh – blocks human lactate dehydrogenase A | P00338 | purified LDHA, NADH/diaphorase-resazurin fluorescence; stronger effect = lower value | activity change, % (values are at about 110 or 230 µM) | 0.15% of 480,000 active; in the data active = activity change below about -30%; inconclusive = mostly about -25% to -30%;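 also: plate controls were DMSO wells for no effect and wells without enzyme for full effect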
#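 Remaining NADH was detected by diaphorase (0.133 mg/mL) converting 37 µM resazurin to fluorescent resorufin, read at 0 and 20 minutes. The preceding 5-minute room-temperature reaction used 2 nM LDHA, 0.2 mM sodium pyruvate and 0.06 mM NADH at pH 7.4.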
# Gal4-VP16 FLuc – inhibits Gal4-VP16 luciferase reporter, ROR gamma counter-screen; Drosophila S2 Gal4-VP16 UAS-luciferase, luminescence, 20 h; Potency, µM (titrated, usually from 53.6 µM), inactives show at the top dose activity, negative = inhibition, usual class: inhibitors; AID 2546; 3.5% of 310,000 active;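 also: Gal4-VP16 expression switched on by copper sulfate through the metallothionein promoter; potency is read from the fitted curve at half-maximal effect; nearly all actives have a fitted effect of over 50% in size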
# TDP1 cell noCPT – qHTS for Inhibitors of human tyrosyl-DNA phosphodiesterase 1 (TDP1): qHTS in cells in absence of CPT; DT40 Tdp1-/- hTDP1 cells, no CPT, ATP luminescence, 48 h; Potency, µM (titrated, usually from 46.2 µM), for inactives: at the top dose activity change, negative = growth inhibition, hits mostly inhibitors; 15% of 420,000 active; also: potency is read from the fitted curve at half-maximal effect; nearly all actives have a fitted effect of over 55% in size
#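 Compound effects on proliferation are scored in DT40 Tdp1-/-;hTDP1 cells in the absence of CPT. ATP levels (CellTiter-Glo luminescence) are recorded after a ≥48 hr, 37 °C incubation.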
# RORgamma inh – inhibitors of mouse ROR gamma transcriptional activity. P51450. 5.4% of 310,000 active. AID 2551. Drosophila S2 Gal4-RORgamma UAS-luciferase reporter, 20 h. Potency, µM (doses to about 53.6 µM), for the others: at the highest dose activity change, negative = inhibition, usual class: inhibitors; also: potency is read from the fitted curve at half-maximal effect; nearly all actives have a fitted effect of over 60% in size
# Target sequence (P51450 whole entry, looked up, the tested form may be a part): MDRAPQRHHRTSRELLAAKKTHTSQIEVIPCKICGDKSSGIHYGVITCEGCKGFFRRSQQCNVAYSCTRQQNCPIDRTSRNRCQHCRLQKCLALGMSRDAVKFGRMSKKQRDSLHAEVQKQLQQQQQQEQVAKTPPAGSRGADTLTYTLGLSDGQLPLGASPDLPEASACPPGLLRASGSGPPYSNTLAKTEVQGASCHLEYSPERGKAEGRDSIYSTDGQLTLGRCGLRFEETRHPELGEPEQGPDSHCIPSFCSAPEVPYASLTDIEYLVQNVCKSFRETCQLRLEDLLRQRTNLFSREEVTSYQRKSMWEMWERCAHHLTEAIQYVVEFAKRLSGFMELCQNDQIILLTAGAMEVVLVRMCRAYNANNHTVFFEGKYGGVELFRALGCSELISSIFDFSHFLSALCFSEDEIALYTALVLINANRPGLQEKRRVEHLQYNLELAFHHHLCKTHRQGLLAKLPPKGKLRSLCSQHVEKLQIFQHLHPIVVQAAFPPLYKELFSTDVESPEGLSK
#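 Stably transfected Drosophila Schneider cells are the test system, with ROR gamma fused to Gal4 and luciferase under UAS control; luminescence is read after 20 hr of 700 uM copper sulfate induction at ambient temperature.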
# DT40 TDP1 CPT – growth inhibition of DT40 Tdp1-/-;hTDP1 cells with camptothecin (screen for TDP1 inhibitors); chicken DT40 Tdp1-/-;hTDP1 cells + 20 nM CPT, ATP luminescence, 48 h; Potency, µM (titrated, usually from 46.2 µM), for the others: at the highest dose activity change, negative = growth inhibition, most hits filed as inhibitors; 12% of 420,000 active; AID 686979; also: potency is read from the fitted curve at half-maximal effect; nearly all actives have a fitted effect of over 55% in size
#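 Cell growth measured by CellTiter-Glo luminescence after a minimum 48 h, 37 C compound exposure with 20 nM CPT in Tdp1-knockout DT40 cells stably expressing hTDP1, seeded 400/well; qHTS titration format.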
# Active calls of the source: *; ? = inconclusive; nt = no result given; ! = repeats disagree; [ ] = another dose, or the depositor's remark. Unless noted, calls follow the shape of the dose curve; as a rule, active = well fitted curve in the direction sought with a large enough effect; inconclusive = small, poorly fitted or top-dose-only effect, or another doubt; inactive = no such curve, though single readings can be large; an effect the other way counts as inactive or inconclusive. Unless noted, % is scaled to controls: 0 for no effect and ±100 for the full control effect.
SMILES,IL1B secr inh,LDHA inh,Gal4-VP16 FLuc,TDP1 cell noCPT,RORgamma inh,DT40 TDP1 CPT
CCCCCn1c(CN2CCN(C(=O)OCC)CC2)nc2c1c(=O)n(C)c(=O)n2C,24,1,nt,?,nt,?
C1=C(c2c[nH]c3ccccc23)CCN(Cc2ccccc2)C1,0,-7,2%,4.6µM*,17%,9.2µM*
COC(=O)C1=C(c2cccc(OCc3ccccc3)c2)C[C@@H]2CC[C@H]1N2C(=O)NCc1cccc(OC)c1,?,1,nt,15µM*,nt,23µM*
CC(=O)[C@@]1(O)CC[C@H]2[C@@H]3CCC4=CC(=O)CC[C@]4(C)C3(F)[C@@H](O)C[C@@]21C (stereo partly specified),nt,nt,nt,-14%,nt,13%
COC(=O)C1=C(c2ccccc2)C[C@@H]2CC[C@H]1N2C(=O)NCCNC(C)=O,41,-3,nt,-12%,nt,9%
Oc1ccccc1/C=N/NP(=S)(c1ccccc1)c1ccccc1,-10,-2,6%,?,11µM*,-24%
CCN(CC)C(=O)N[C@@H]1C[C@H]2c3cccc4[nH]cc(c34)C[C@@H]2N(C)C1,nt,nt,7%[17 µM],nt,-8%[16.9 µM],nt
CC(C)(C)NC[C@H](O)c1ccc(O)cc1Cl,nt,nt,nt,-2%,nt,6%
COc1ccccc1C=C1C(=O)NC(=S)NC1=O,?,-57*,nt,2%,nt,-17%
CCOc1ccc(-n2c(-c3cccs3)nc3ccccc3c2=O)cc1,22,-15,6%,?,-10%,?
CCN1C(=O)NC(=O)/C(=C/c2cc(C)n(-c3sc(C)c(C)c3C#N)c2C)C1=O,-22,-2,-14%,?,-1%,?
C=C(C)Cn1c(-c2cccs2)n[nH]c1=S,12,-3,14µM*,-18%,13µM*,-13%
Cc1cccc(-n2c(-c3ccco3)nc3ccccc3c2=O)c1C,-7,-4,-5%,16µM*,4%,8.2µM*
Oc1ccc2c(c1)[C@@]13CCCCC1[C@@H](C2)N(CC1CCC1)CC3 (stereo partly specified),nt,nt,5%,nt,21%,nt
CCc1ccccc1NC(=O)C(CC)Oc1ccccc1-c1nnc(-c2ccccc2)o1 (stereo unspecified),nt,1,nt,5.2µM*,nt,5.8µM*
CCCn1c(C(=O)c2ccccc2)nc2ccccc21,-23,-6,12%[10 µM],-13%,-34%,-17%
ClCCN(CCCl)c1ccc(C2=NCCc3ccccc32)cc1,-78*,-3,nt,?,nt,23µM*
O=C(Nc1sc2c(c1C(=O)Nc1ccc(Cl)cc1)CCCC2)c1cccs1,nt,-2,nt,3.7µM*,nt,5.8µM*
Cc1nn(C(C)(C)C)c(C)c1/C=N/OC(=O)Nc1ccc(Cl)cc1,-94*,-5,?,?,?,?
COC(=O)c1ccc(C2SCC(=O)Nc3n[nH]c(C)c32)cc1 (stereo unspecified),nt,0,nt,nt,nt,nt
c1cc2cc(c1)C[n+]1ccc(c3ccccc31)NCc1ccc(cc1)CNc1cc[n+](c3ccccc13)C2,nt,nt,-19%,6.7µM*,0%,9.4µM*
COc1ccc(-n2c(/C=C\c3ccccc3F)nc3ccccc3c2=O)cc1OC,nt,-15,nt,16µM*,nt,23µM*
CC(C)CN1CC2(CCN(C(=O)Oc3ccccc3)CC2)C1,nt,nt,-2%,3%,-26%,8%
OC[C@@H](O)[C@H]1O[C@@H]2OC(C(Cl)(Cl)Cl)O[C@H]2[C@H]1O (stereo partly specified),nt,nt,1%,nt,2%,nt
O=c1c2ccccc2nc(N2CCCC2)n1-c1ccc(Cl)cc1,25,-7,-7%,16µM*,45%,21µM*
SMILES,IL1B secr inh,LDHA inh,Gal4-VP16 FLuc,TDP1 cell noCPT,RORgamma inh,DT40 TDP1 CPT
NCC(O)c1cccc(O)c1 (stereo unspecified),nt,nt,8%,?,39%,?
C[C@]12CC[C@H](O)CC1=CC[C@@H]1[C@@H]2CC[C@]2(C)C(=O)CC[C@@H]12,57,-1,nt,?,nt,?
COc1ccc(Br)cc1C1SCC(=O)Nc2c1c(C)nn2-c1ccccc1C (stereo unspecified),nt,4,nt,18µM*,nt,?
C=CCNC(=O)C(C)OC(=O)c1cn(C)c2ccccc12 (stereo unspecified),nt,6,nt,nt,nt,nt
O=C(CCl)NN=C(c1ccccc1)c1ccccc1,-77*,-1,-11%,5.2µM*,-5%,5.8µM*
S=C1CN=C(c2ccccc2)c2cc(Cl)ccc2N1,2,-4,6.3µM*,?,2µM*,?
O=C1Nc2ccc(Cl)cc2C(c2ccccc2)=NC1O (stereo unspecified),nt,nt,0%,?,4%,?
Cc1ccc(S(=O)(=O)N(C)C[C@@H]2Oc3ncc(Br)cc3C(=O)N([C@H](C)CO)C[C@H]2C)cc1,22,-3,nt,9.2µM*,nt,?
CC1=C2C(=O)C3C(CC=C4C[C@@H](O)CC[C@@]43C)[C@@H]2CC[C@]12O[C@@H]1C[C@H](C)CN[C@H]1C2C (stereo partly specified),nt,nt,-16%,nt,-19%,nt
NC(N)=NC(N)=NCc1cccnc1,nt,-9,nt,nt,nt,nt
CN(C)c1ccc(NC(=O)CN2C(=O)CN=C(c3ccccc3)c3cc(Cl)ccc32)cc1,-62*,3,0%,?,5%,?
Cc1cc(C(=O)Cn2nnc(-c3ccc(Cl)cc3)n2)c(C)n1-c1ccccc1,?,-5,22µM*,?,?,-18%
CC(O)(CS(=O)(=O)c1ccc(F)cc1)C(=O)Nc1ccc(C#N)c(C(F)(F)F)c1 (stereo unspecified),nt,nt,-3%,11µM*,?,15µM*
CN[C@@H](C)[C@H]1CC[C@@H](N)[C@@H](O[C@@H]2[C@@H](O)[C@@H](O[C@H]3OC[C@@](C)(O)[C@@H](NC)[C@@H]3O)[C@H](N)C[C@@H]2N)O1 (tested in a mixture with another compound),nt,nt,-4%[17 µM],nt,0%[2.98 µM],nt
CCn1cc(C=C2C(=O)N(C)C(=O)N(C)C2=O)c2ccccc21,27,-5,-11%,-3%,1%,-10%
COc1ccc(C(c2nnnn2-c2ccc(OC)cc2)N2CCC3(CC2)C(=O)NCN3c2ccccc2)cc1 (stereo unspecified),?,-7,nt,?,nt,?
COc1ccccc1NC(=O)Cn1c(=O)oc2cc(S(=O)(=O)N3CCCC3)ccc21,38,-3,-3%,?,1%,-7%
N#CC1=C(N)Oc2c(c(=O)oc3ccccc23)C1c1ccncc1 (stereo unspecified),29,-5,-4%,-1%,-16%,2%
CCN(CC)c1ccc2c(cc1=O)[C@@H](NC)CCc1cc(OC)c(OC)c(OC)c1-2,50,13,-7%,1.2µM*,-7%,1.2µM*
COc1cc(C(=O)N2Cc3ccccc3-n3nncc3C2)cc(OC)c1OC,47,-4,nt,-20%,nt,-10%

# Screening results deposited in PubChem by National Center for Advancing Translational Sciences (NCATS).
